Assay results from PubChem BioAssay (Tox21).
Results filed as inconclusive are left out. Calls of active or inactive are those of the source. Unless noted, calls come from the whole dose curve; as a rule, active = well fitted curve in the direction sought with a large enough effect in the repeat runs; inconclusive = weak or mixed curves; inactive = no such curve, though single readings can be large; an effect the other way counts as inactive or inconclusive.

Experiments:
[1] = qHTS assay to identify small molecule agonists of the peroxisome proliferator-activated receptor delta (PPARd) signaling pathway - cell viability counter screen (AID 743211); note: nearly all actives have a fitted effect of over 55% in size
Procedure, shortened: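 PPARd-bla HEK293H cells (3000/well) were pre-incubated 5 h at 37 C, then exposed to compound for 17 h at 37 C. After 2 h with LiveBLAzer substrate, CellTiter-Glo was added to the same wells; luminescence read after 30 min at room temperature.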

[2] = biological target: Peroxisome proliferator-activated receptor delta (Homo sapiens) (UniProt Q03181); experiment: qHTS assay to identify small molecule agonists of the peroxisome proliferator-activated receptor delta (PPARd) signaling pathway (AID 743212; calls by dose curve)
Peroxisome proliferator-activated receptor delta (Homo sapiens), sequence (Q03181 whole entry, looked up): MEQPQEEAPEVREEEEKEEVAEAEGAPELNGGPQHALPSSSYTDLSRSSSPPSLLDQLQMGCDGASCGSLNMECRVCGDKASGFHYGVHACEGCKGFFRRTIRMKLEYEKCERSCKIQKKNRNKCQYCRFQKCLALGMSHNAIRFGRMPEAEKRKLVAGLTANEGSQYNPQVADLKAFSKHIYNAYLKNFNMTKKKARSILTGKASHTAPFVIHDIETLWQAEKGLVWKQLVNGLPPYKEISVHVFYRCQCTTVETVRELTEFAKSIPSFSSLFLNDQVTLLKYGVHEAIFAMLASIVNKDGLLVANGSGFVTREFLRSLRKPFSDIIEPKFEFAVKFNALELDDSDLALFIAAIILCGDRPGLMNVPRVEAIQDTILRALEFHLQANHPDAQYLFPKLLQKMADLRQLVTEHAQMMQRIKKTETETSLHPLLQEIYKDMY
Procedure, shortened: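 GeneBLAzer PPARd UAS-bla HEK293H cells (beta-lactamase reporter under UAS control), plated and rested 5 h at 37 C, then exposed to compounds in DMSO at 37 C; LiveBLAzer B/G FRET substrate added, 2 h room temperature, fluorescence read.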

[3] = qHTS assay to identify small molecule antagonists of the peroxisome proliferator-activated receptor delta (PPARd) signaling pathway - cell viability counter screen (AID 743213); note: nearly all actives have a fitted effect of over 50% in size
Procedure, shortened: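 Same-well viability: cells pre-incubated 5 h, dosed with compound plus 300 nM L165041, kept 17 h at 37 C, FRET substrate 2 h RT, then CellTiter-Glo 30 min RT and luminescence.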

[4] = biological target: Peroxisome proliferator-activated receptor delta (Homo sapiens) (UniProt Q03181); experiment: qHTS assay to identify small molecule antagonists of the peroxisome proliferator-activated receptor delta (PPARd) signaling pathway (AID 743215; active = well fitted inhibition curve with a large enough effect in the signal ratio in the repeat runs, not every such curve was filed as active; the % refers to the signal ratio;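 note: cells stimulated with agonist L165041 at 300 nM final during compound exposure; series mostly up to about 62 µM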)
Procedure, shortened: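 PPARd UAS-bla HEK293H cells were pre-incubated 5 h at 37 C, then given test compounds in DMSO plus agonist L165041 (300 nM final). After 17 h at 37 C, beta-lactamase FRET substrate was added; fluorescence read after 2 h at room temperature.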

[5] = qHTS assay to identify small molecule agonists of the farnesoid-X-receptor (FXR) signaling pathway - cell viability counter screen (AID 743218); note: nearly all actives have a fitted effect of over 45% in size
Procedure, shortened: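 FXR-UAS-bla HEK 293T cells, plated 5 h at 37 C, were exposed to compounds for 16 h at 37 C. CellTiter-Glo was then added to the same wells as the bla readout; luminescence read after 30 min at room temperature.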

[6] = qHTS assay to identify small molecule antagonists of the farnesoid-X-receptor (FXR) signaling pathway - cell viability counter screen (AID 743221; active = well fitted cell-killing curve with a large enough effect in the repeat runs, not every such curve was filed as active; note: nearly all actives have a fitted effect of over 50% in size)
Procedure, shortened: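 GeneBLAzer FXR-UAS-bla HEK 293T cells, compound plus chenodeoxycholic acid (50 uM final), 16 h at 37 C. CellTiter-Glo added to the same wells after the beta-lactamase read; luminescence read after 30 min at room temperature as viability.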

[7] = biological target: Vitamin D3 receptor (Homo sapiens) (UniProt P11473); experiment: qHTS assay to identify small molecule agonists of the vitamin D receptor (VDR) signaling pathway (AID 743222; calls by dose curve)
Vitamin D3 receptor (Homo sapiens), sequence (P11473 whole entry, looked up): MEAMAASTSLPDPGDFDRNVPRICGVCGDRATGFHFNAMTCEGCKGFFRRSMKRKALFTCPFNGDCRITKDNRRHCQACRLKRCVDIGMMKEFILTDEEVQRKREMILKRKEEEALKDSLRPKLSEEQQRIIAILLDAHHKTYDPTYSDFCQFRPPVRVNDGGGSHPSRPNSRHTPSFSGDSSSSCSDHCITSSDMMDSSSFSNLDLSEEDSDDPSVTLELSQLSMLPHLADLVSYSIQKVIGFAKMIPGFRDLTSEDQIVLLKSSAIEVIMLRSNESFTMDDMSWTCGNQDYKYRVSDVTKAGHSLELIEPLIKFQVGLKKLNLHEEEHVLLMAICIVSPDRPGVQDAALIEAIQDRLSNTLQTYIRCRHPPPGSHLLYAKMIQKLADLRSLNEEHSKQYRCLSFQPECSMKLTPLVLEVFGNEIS
Procedure, shortened: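 VDR-bla cells were plated 4 h at 37C/5% CO2, then exposed to compounds in DMSO for 16 h. After LiveBLAzer B/G FRET substrate addition and 2 h at room temperature, beta-lactamase reporter fluorescence was read.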

[8] = biological target: Vitamin D3 receptor (Homo sapiens) (UniProt P11473); experiment: qHTS assay to identify small molecule antagonists of the vitamin D receptor (VDR) signaling pathway (AID 743223; active = well fitted inhibition curve with a large enough effect in the signal ratio in the repeat runs, not every such curve was filed as active; the % refers to the signal ratio)
Procedure, shortened: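 VDR-bla cells were treated with compound plus 3 nM final 1alpha,25-dihydroxyvitamin D3 for 16 h at 37C. Beta-lactamase reporter read by B/G FRET substrate fluorescence after 2 h at room temperature. qHTS format.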

[9] = qHTS assay to identify small molecule agonists of the vitamin D receptor (VDR) signaling pathway - cell viability counter screen (AID 743224); note: series mostly up to about 63 µM; nearly all actives have a fitted effect of over 50% in size
Procedure, shortened: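 VDR-bla cells were preincubated 4 h at 37C/5% CO2, then exposed to compounds for 16 h. After the 2 h room-temperature bla FRET read, CellTiter-Glo was added to the same wells and luminescence read after 30 min.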

[10] = qHTS assay to identify small molecule antagonists of the vitamin D receptor (VDR) signaling pathway - cell viability counter screen (AID 743225); note: nearly all actives have a fitted effect of over 50% in size
Procedure, shortened: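 VDR-UAS-bla HEK 293T cells were plated and incubated 4 h at 37C, then dosed with compound plus 3 nM (final) 1-alpha,25-dihydroxyvitamin D3 for 16 h. After the 2 h beta-lactamase read, viability in the same wells was read as CellTiter-Glo luminescence after 30 min at room temperature.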

[11] = qHTS assay to identify small molecule agonists of the NFkB signaling pathway (AID 1159509; active = well fitted curve in the direction sought with a large enough effect in the signal ratio in the repeat runs, not every such curve was filed as active; the % refers to the signal ratio; note: series mostly up to about 61 µM)
Procedure, shortened: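 NFkB-bla ME-180 cells with a beta-lactamase reporter under an NF-kB response element were plated overnight, treated with compounds in DMSO for 5 hr at 37 C, then loaded with FRET substrate for 1.5 hr at room temperature.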

[12] = qHTS assay to identify small molecule agonists of the NFkB signaling pathway - cell viability counter screen (AID 1159515; calls by dose curve; note: series mostly up to about 61 µM; nearly all actives have a fitted effect of over 55% in size)
Procedure, shortened: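 NFkB-bla ME-180 cells, 2,000/well, were plated overnight at 37 C, 5% CO2, then exposed to compounds in DMSO for 5 hr. After the bla FRET read, CellTiter-Glo was added to the same wells; luminescence was read after 30 min at room temperature.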

[13] = qHTS assay to identify small molecule agonists of the endoplasmic reticulum stress response signaling pathway (AID 1159516; active = well fitted activation curve with a large enough effect in the signal ratio in the repeat runs, not every such curve was filed as active; the % refers to the signal ratio)
Procedure, shortened: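 CellSensor ESRE-bla HeLa cells, carrying a beta-lactamase reporter driven by the ER stress response element, were plated overnight and exposed to compounds for 5 hr at 37 C. Reporter activity was read as FRET substrate fluorescence after 2 hr at room temperature.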

[14] = qHTS assay to identify small molecule agonists of the endoplasmic reticulum stress response signaling pathway - cell viability counter screen (AID 1159517; calls by dose curve)
Procedure, shortened: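 Luminescence readout: CellTiter-Glo, 30 min RT, same wells as the ESRE-bla reporter read. HeLa ESRE-bla, 1,500 cells/well, o/n 37 C; cpd 5 hr 37 C/5% CO2.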

[15] = qHTS assay to identify small molecule antagonists of the retinoid-related orphan receptor gamma (ROR-gamma) signaling pathway - cell viability counter screen (AID 1159520); note: nearly all actives have a fitted effect of over 50% in size
Procedure, shortened: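 Tet-on ROR gamma CHO cells (1,000/well) were plated 4 hr, given compounds in DMSO for 2 hr at 37 C, then induced with 1 uM final doxycycline for 16 hr. Viability was read as ATP by CellTiter-Glo luminescence after 30 min.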

[16] = biological target: Nuclear receptor ROR-gamma (Homo sapiens) (UniProt P51449); experiment: qHTS assay to identify small molecule antagonists of the retinoid-related orphan receptor gamma (ROR-gamma) signaling pathway (AID 1159521)
Procedure, shortened: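 Tet-on ROR-gamma CHO cells with ROR response element-luciferase reporter; compounds added 2 hr before 1 uM doxycycline induction, then 16 hr at 37 C. Antagonism scored as decreased ONE-Glo luminescence.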

[17] = qHTS assay to identify small molecule agonists of the AP-1 signaling pathway - cell viability counter screen (AID 1159525; calls by dose curve; note: nearly all actives have a fitted effect of over 55% in size)
Procedure, shortened: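 ME-180 AP-1-bla, 2500 cells/well, Opti-MEM + 0.5% dialyzed FBS; overnight 37 °C; cpd 15-pt titration, 5 h 37 °C; CellTiter-Glo 30 min RT; luminescence read; normalised to TOAB and DMSO controls.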

[18] = qHTS assay to identify small molecule agonists of the AP-1 signaling pathway (AID 1159526; calls by dose curve)

Measured: Potency

O=[N+]([O-])c1cc([As](=O)(O)O)ccc1O
inactive: all assays above

Cc1ccccc1N
not listed: [7] | [8]
inactive: all other assays above

CN(C)C(=O)Nc1cccc(C(F)(F)F)c1
not listed: [10]
inactive: all other assays above

Cc1cc(Cl)ccc1OC(C)C(=O)O (centres undefined)
not listed: [7] | [8] | [10]
inactive: all other assays above

CC(C)c1cccc(C(C)C)c1O
inactive: all assays above

O=C/C=C/c1ccccc1
not listed: [10]
inactive: all other assays above

Cc1cccc(N)c1
inactive: all assays above
